Results reported in PubChem BioAssay AID1159580 (chemical genetic matrix, 2015).
“And” between values parts separate entries of the source, which are not always exact repeats. Equal values may be shown once. In all, about 5,500 compounds went through this assay and about 2,000 (36%) were called active. About 18% were inconclusive and are not listed. Rule as the data show it: active = normalized growth mostly below about 0.91 (no sharp cut-off); inconclusive = no clear call, values can overlap the other calls; inactive = mostly above about 0.92. The list shows a part of the results.

Test: chemical genetic growth profiling, strain panel (AID 1159580);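 also: tested at 20 µM; growth read once vehicle control cultures reached saturation at 30 °C; 1 = growth at the plate median or of vehicle wells; lower values mean less growth of the strain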
Conditions: S. cerevisiae deletion strains, growth OD

Measured: normalized growth

COc1cc2cc3c4cc(OC)c(OC)cc4cc[n+]3c(C)c2cc1OC
inactive: locus YAL021C, strain ccr4, active compounds read low 1.05 | locus YAL026C, strain drs2, active compounds read low 1.03 | locus YAL030W, strain snc1, active compounds read low 1.01 | locus YBL061C, strain skt5, active compounds read low 1.02 | locus YBR009C, strain hhf1, active compounds read low 1.01 | locus YBR021W, strain FUR4, active compounds read low 1 | locus YBR023C, strain chs3, active compounds read low 1.01 | locus YBR171W, strain sec66, active compounds read low 1.03 | locus YBR229C, strain ROT2, active compounds read low 1.01 | locus YBR231C, strain swc5, active compounds read low 1 | locus YBR279W, strain paf1, active compounds read low 1.01 | locus YCL011C, strain gbp2, active compounds read low 1.01 | locus YCL016C, strain dcc1, active compounds read low 0.997 | locus YCL029C, strain bik1, active compounds read low 1.01 | locus YCL061C, strain MRC1, active compounds read low 1.01 | locus YCL069W, strain vba3, active compounds read low 1.01 | locus YCR088W, strain abp1, active compounds read low 1.01 | locus YDL005C, strain med2, active compounds read low 1.02 | locus YDL035C, strain GPR1, active compounds read low 0.998 | locus YDL040C, strain nat1, active compounds read low 0.992 | locus YDL074C, strain BRE1, active compounds read low 0.996 | locus YDL101C, strain DUN1, active compounds read low 1.01 | locus YDL134C, strain PPH21, active compounds read low 0.982 | locus YDL185W, strain tfp1, active compounds read low 1.02 | locus YDL192W, strain arf1, active compounds read low 1 | locus YDR001C, strain nth1, active compounds read low 1.01 | locus YDR069C, strain doa4, active compounds read low 1.02 | locus YDR101C, strain arx1, active compounds read low 1.01 | locus YDR137W, strain rgp1, active compounds read low 1.06 | locus YDR159W, strain sac3, active compounds read low 1 | locus YDR162C, strain NBP2, active compounds read low 0.999 | locus YDR195W, strain ref2 0.97 | locus YDR297W, strain sur2, active compounds read low 1.01 | locus YDR318W, strain mcm21, active compounds read low 0.987 | locus YDR334W, strain swr1, active compounds read low 1.02 | locus YDR335W, strain msn5, active compounds read low 1.01 | locus YDR388W, active compounds read low 1 | locus YDR392W, strain spt3, active compounds read low 0.848 | locus YDR502C, strain sam2, active compounds read low 0.987 | locus YEL003W, strain gim4, active compounds read low 1.01 | locus YEL037C, strain rad23, active compounds read low 1.01 | locus YEL061C, strain CIN8 (second series), active compounds read low 1.01 | locus YEL061C, strain CIN8, active compounds read low 1.01 | locus YER015W, strain faa2, active compounds read low 1.01 | locus YER016W, strain bim1, active compounds read low 1 | locus YER110C, active compounds read low 1.02 | locus YER111C, strain swi4, active compounds read low 1.03 | locus YER155C, strain BEM2 (second series), active compounds read low 0.97 | locus YER155C, strain BEM2, active compounds read low 1.01 | locus YER167W, strain BCK2, active compounds read low 1 | locus YFR010W, strain ubp6, active compounds read low 1.03 | locus YGL078C, strain dbp3, active compounds read low 0.997 | locus YGL086W, strain mad1, active compounds read low 1.03 | locus YGL167C, strain pmr1, active compounds read low 1.01 | locus YGL173C, strain kem1, active compounds read low 1.03 | locus YGL227W, strain vid30, active compounds read low 1.01 | locus YGL240W, strain doc1, active compounds read low 0.999 | locus YGL248W, strain PDE1, active compounds read low 0.997 | locus YGL253W, strain hxk2, active compounds read low 1.03 | locus YGR135W, strain pre9, active compounds read low 0.988 | locus YGR229C, strain SMI1, active compounds read low 1.01 | locus YGR252W, strain gcn5, active compounds read low 0.904 | locus YHR013C, strain ard1, active compounds read low 1.01 | locus YHR027C, strain rpn1, active compounds read low 1.04 | locus YHR030C, strain SLT2, active compounds read low 1.01 and 0.988 | locus YHR079C, strain IRE1 (second series), active compounds read low 1.02 | locus YHR079C, strain IRE1, active compounds read low 1 | locus YHR094C, strain hxt1, active compounds read low 1.01 | locus YHR129C, strain ARP1, active compounds read low 1 | locus YHR142W, strain chs7, active compounds read low 1.01 | locus YHR200W, strain rpn10, active compounds read low 0.994 | locus YIL066C, strain RNR3, active compounds read low 1.01 | locus YIL073C, strain SPO22, active compounds read low 1.01 | locus YIL125W, strain kgd1, active compounds read low 1.01 | locus YIR030C, strain dcg1, active compounds read low 1 | locus YJL092W, strain hpr5, active compounds read low 1.01 | locus YJL095W, strain BCK1 (second series), active compounds read low 1.01 | locus YJL095W, strain BCK1, active compounds read low 1.01 and 0.99 | locus YJL115W, strain asf1, active compounds read low 1.01 | locus YJL129C, strain trk1, active compounds read low 1.02 | locus YJL134W, strain LCB3, active compounds read low 1.01 | locus YJL154C, strain vps35, active compounds read low 1.01 | locus YJL164C, strain tpk1, active compounds read low 0.984 | locus YJL166W, strain qcr8, active compounds read low 1.02 | locus YJL168C, strain set2, active compounds read low 1.01 | locus YJL187C, strain SWE1 (second series), active compounds read low 0.991 | locus YJL187C, strain SWE1, active compounds read low 1.01
